Source: PubChem BioAssay (NCATS)
Inconclusive results are not listed. The source made the active and inactive calls. Unless noted, calls come from the whole dose curve; as a rule, active = well fitted curve in the direction sought with a large enough effect; inconclusive = small, poorly fitted or top-dose-only effect, or another doubt; inactive = no such curve, though single readings can be large; an effect the other way counts as inactive or inconclusive.

How the values were obtained:
[1] = P-glycoprotein substrates identified in KB-8-5-11 adenocarcinoma cell line, qHTS therapeutic library screen (AID 1346987); note: nearly all actives have a fitted effect of over 65% in size; note: potency is the fitted concentration of half-maximal effect; for activity change, negative = cytotoxicity: % is set by controls: 0 for no effect and ±100 for the full control effect
Outline: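 Steps: plate 500 KB-8-5-11 cells/well in DMEM + 10% FCS (colchicine removed); pin compounds in dose-response; incubate 72 h, 37 degree C, 5% CO2; add CellTiter-Glo, 5 min; read luminescence.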

[2] = test system: Zika virus NS2B-NS3 protease (unlinked complex); assay: Primary screen GU Rhodamine qHTS for Zika virus inhibitors: Unlinked NS2B-NS3 protease assay (AID 1347159); note: % is set by controls: 0 for no effect and ±100 for the full control effect; nearly all actives have a fitted effect of over 60% in size
Outline: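 Percent inhibition derives from the 15-min fluorescence change (ex 480, em 540 nm), normalized to no-enzyme and no-inhibitor wells. Reactions contained 25 nM NS2B-NS3 complex and 1.5 microM substrate in 10 mM Tris-HCl pH 8.0.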

[3] = Primary qHTS for inhibitors of nuclear receptor binding SET domain protein 2 (NSD2) in an isogenic RCH-ACV NSD2 p.E1099K mutant (9B) (AID 1645876); note: nearly all actives have a fitted effect of over 70% in size; note: potency is the fitted concentration of half-maximal effect
[4] = Primary qHTS for inhibitors of nuclear receptor binding SET domain protein 2 (NSD2) in an RCH-ACV wild type WT cells (2C) (AID 1645877); note: nearly all actives have a fitted effect of over 70% in size; note: potency is the fitted concentration of half-maximal effect
HEK293 = assay: Cytotoxic Profiling of Annotated Libraries Using Quantitative High-Throughput Screening (AID 1296008); conditions: Five cell lines viability, CellTiter-Glo ATP luminescence, 48-72 h; max response: stronger effect = lower value; note: nearly all actives have a fitted effect of over 60% in size; note: potency is the fitted concentration of half-maximal effect; for max response: % is set by controls: 0 for no effect and ±100 for the full control effect
Outline: (§1)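 Cytotoxicity was measured as CellTiter-Glo ATP luminescence, read after 10 min at room temperature. Compound treatment of the cells lasted 48 or 72 hr at 37 degrees Celsius in a qHTS format.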

[5] = P-glycoprotein substrates identified in KB-3-1 adenocarcinoma cell line, qHTS therapeutic library screen (AID 1346986); note: nearly all actives have a fitted effect of over 60% in size
Outline: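 Cells seeded 500/well in DMEM/10% FCS; compounds pinned in dose-response; 72 h incubation; CellTiter-Glo added, 5 min, luminescence. KB-8-5-11 run ±tariquidar to test reversal of P-gp resistance.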

KB-3-1 = assay: Cytotoxic Profiling of Annotated Libraries Using Quantitative High-Throughput Screening (AID 1296008); conditions: Five cell lines viability, CellTiter-Glo ATP luminescence, 48-72 h; max response: stronger effect = lower value; note: nearly all actives have a fitted effect of over 60% in size; note: potency is the fitted concentration of half-maximal effect; for max response: % is set by controls: 0 for no effect and ±100 for the full control effect
Outline: as §1

HeLa = assay: Primary qHTS to identify gynecologic anti-cancer compounds using libraries of approved drugs and bioactive compounds (AID 1345084); conditions: Gynecologic cancer cell panel viability, ATPlite luminescence, 48 h; series mostly up to 57.5 µM; note: nearly all actives have a fitted effect of over 55% in size; note: potency is the fitted concentration of half-maximal effect
Outline: (§2)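 Five-concentration response, 48 h; readout is ATP-driven luciferase luminescence.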

SKOV3 = assay: as above; conditions: Gynecologic cancer cell panel viability, ATPlite luminescence, 48 h; series mostly up to 57.5 µM
Outline: as §2

[6] = molecular target: Cytochrome P450 2D6 (Homo sapiens) (UniProt P10635); assay: Cytochrome P450 family 2 subfamily D member 6 (CYP2D6) small molecule antagonists: luciferase biochemical (cell-free) qHTS assay (AID 1645840; active = well fitted curve in the direction sought with a large enough effect in the repeat runs; an effect the other way counts as inactive or inconclusive; note: potency is the fitted concentration of half-maximal effect; nearly all actives have a fitted effect of over 55% in size)
Sequence of Cytochrome P450 2D6 (Homo sapiens) (P10635 whole entry, looked up): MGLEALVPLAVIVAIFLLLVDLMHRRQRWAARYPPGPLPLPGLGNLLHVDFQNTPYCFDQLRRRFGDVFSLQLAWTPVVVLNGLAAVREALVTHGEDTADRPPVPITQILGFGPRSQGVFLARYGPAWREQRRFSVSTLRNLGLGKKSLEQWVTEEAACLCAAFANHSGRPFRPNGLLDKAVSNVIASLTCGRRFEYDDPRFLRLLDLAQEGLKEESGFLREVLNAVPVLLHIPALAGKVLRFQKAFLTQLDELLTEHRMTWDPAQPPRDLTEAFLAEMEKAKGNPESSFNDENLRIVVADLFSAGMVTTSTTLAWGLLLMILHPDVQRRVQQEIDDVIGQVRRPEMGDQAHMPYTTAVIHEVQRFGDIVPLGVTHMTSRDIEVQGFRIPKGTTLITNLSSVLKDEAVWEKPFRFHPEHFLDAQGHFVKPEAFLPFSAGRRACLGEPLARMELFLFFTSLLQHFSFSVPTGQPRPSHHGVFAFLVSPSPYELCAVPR
Outline: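 P450-Glo luminescent screen: recombinant CYP2D6 enzyme–proluciferin substrate mix preincubated with compound 10 min at room temperature, then NADPH regeneration added for 1 h at room temperature. Detection reagent added for 20 min; luciferin light read as relative luminescence units.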

[7] = molecular target: Cytochrome P450 2C9 (Homo sapiens) (UniProt P11712); assay: Cytochrome P450 family 2 subfamily C member 9 (CYP2C9) small molecule antagonists: luciferase biochemical (cell-free) qHTS assay (AID 1645842; active = well fitted curve in the direction sought with a large enough effect in the repeat runs; an effect the other way counts as inactive or inconclusive; note: % is set by controls: 0 for no effect and ±100 for the full control effect; nearly all actives have a fitted effect of over 55% in size)
Sequence of Cytochrome P450 2C9 (Homo sapiens) (P11712 whole entry, looked up): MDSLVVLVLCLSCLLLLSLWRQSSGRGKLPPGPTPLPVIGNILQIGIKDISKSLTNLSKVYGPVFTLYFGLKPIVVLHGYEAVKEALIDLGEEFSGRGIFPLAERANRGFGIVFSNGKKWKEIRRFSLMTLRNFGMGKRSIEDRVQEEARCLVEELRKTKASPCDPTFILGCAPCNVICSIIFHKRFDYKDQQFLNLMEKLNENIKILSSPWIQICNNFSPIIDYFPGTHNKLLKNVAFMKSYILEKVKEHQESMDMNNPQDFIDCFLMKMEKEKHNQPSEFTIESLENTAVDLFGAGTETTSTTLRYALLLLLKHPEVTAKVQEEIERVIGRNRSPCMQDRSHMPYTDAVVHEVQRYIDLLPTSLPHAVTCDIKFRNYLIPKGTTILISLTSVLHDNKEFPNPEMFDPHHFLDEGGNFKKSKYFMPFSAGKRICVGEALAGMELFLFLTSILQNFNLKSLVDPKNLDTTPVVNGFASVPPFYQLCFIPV
Outline: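 Luminescence, after 20 min with luciferin detection reagent, reflected CYP2C9 turnover during a 1 h NADPH-driven reaction at 37C. Enzyme-substrate mix contained 0.4% bovine serum albumin and was preincubated with compound 10 min at room temperature.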

HaCat [8] = assay: Cytotoxic Profiling of Annotated Libraries Using Quantitative High-Throughput Screening (AID 1296008); conditions: Five cell lines viability, CellTiter-Glo ATP luminescence, 48-72 h; max response: stronger effect = lower value; note: nearly all actives have a fitted effect of over 60% in size; note: potency is the fitted concentration of half-maximal effect; for max response: % is set by controls: 0 for no effect and ±100 for the full control effect
Outline: as §1

CRL-7250 = normal cell line; assay: qHTS assay to identify novel small-molecules to repurpose for Merkel cell carcinoma treatment (AID 1296009); conditions: MCC and control cell lines, CellTiter-Glo viability, 72 h; series mostly up to 92 µM; note: nearly all actives have a fitted effect of over 60% in size
Outline: (§3)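 72 hr, 37 degree celsius; NPC 8-pt / MIPE 11-pt dose response; compound pinned in DMSO; CellTiter-Glo, 10 min RT, luminescence; normalized to no-cell and DMSO controls.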

HACAT [9] = assay: as above; conditions: MCC and control cell lines, CellTiter-Glo viability, 72 h; at 44.8 µM (top of the series) unless noted
Outline: as §3

NIH3T3 = assay: as above; conditions: MCC and control cell lines, CellTiter-Glo viability, 72 h; at 44.8 µM (top of the series) unless noted
Outline: as §3

[10] = molecular target: Catechol O-methyltransferase (Homo sapiens) (UniProt P21964); assay: Confirmatory Screen for Target Class Profiling of Small Molecule Inhibitors of Methyltransferases (AID 1745852); conditions: MTase-Glo luminescence, SAH detection, recombinant enzyme; measured here: COMT max response; stronger effect = lower value
Sequence of Catechol O-methyltransferase (Homo sapiens) (P21964 whole entry, looked up): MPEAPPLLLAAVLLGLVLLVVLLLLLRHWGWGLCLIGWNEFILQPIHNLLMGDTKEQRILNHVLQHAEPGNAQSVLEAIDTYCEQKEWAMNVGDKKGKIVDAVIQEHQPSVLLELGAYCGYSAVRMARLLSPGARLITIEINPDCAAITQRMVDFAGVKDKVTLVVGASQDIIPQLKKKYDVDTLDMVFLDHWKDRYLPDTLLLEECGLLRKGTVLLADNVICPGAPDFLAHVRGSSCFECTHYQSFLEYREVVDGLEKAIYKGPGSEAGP

[11] = molecular target: Guanidinoacetate N-methyltransferase (Homo sapiens) (UniProt Q14353); assay: as above; conditions: activity change, negative = inhibition: at 57.3 µM (top of the series) unless noted
[12] = molecular target: Nicotinamide N-methyltransferase (Homo sapiens) (UniProt P40261); assay: as above; conditions: MTase-Glo luminescence, SAH detection, recombinant enzyme; measured here: NNMT max response; stronger effect = lower value
Sequence of Nicotinamide N-methyltransferase (Homo sapiens) (P40261 whole entry, looked up): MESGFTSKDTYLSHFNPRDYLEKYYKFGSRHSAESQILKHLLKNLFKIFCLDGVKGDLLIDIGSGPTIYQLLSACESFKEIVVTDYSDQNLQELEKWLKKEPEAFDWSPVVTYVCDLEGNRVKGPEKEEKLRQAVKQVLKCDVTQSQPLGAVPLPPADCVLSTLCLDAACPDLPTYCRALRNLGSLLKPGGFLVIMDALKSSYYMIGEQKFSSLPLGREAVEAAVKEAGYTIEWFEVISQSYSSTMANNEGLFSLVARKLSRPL

[13] = molecular target: Phenylethanolamine N-methyltransferase (Homo sapiens) (UniProt P11086); assay: as above; conditions: MTase-Glo luminescence, SAH detection, recombinant enzyme; measured here: PNMT max response; stronger effect = lower value
Sequence of Phenylethanolamine N-methyltransferase (Homo sapiens) (P11086 whole entry, looked up): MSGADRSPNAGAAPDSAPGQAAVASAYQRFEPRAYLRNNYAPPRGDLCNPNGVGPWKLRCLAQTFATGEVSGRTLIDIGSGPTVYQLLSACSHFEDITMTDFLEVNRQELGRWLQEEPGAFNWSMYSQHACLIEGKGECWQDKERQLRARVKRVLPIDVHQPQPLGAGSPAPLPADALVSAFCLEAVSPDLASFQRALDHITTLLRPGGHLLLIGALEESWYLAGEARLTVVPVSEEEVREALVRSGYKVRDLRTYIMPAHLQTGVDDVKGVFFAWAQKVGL

CC1=CC2OC3CC(O)[C@](C)([C@@]2(C)C(O)C1=O)[C@]31CO1 (stereo not given in full)
active: Potency [1] 5170 nM | Potency [3] 5.15 µM | Potency [4] 4.09 µM | Potency (HEK293) 5.17 µM
inactive: Potency [2]

C[C@]12CC[C@H](O)C[C@@H]1CC[C@@H]1[C@@H]2CC[C@]2(C)C(=O)CC[C@@H]12
inactive: Potency [5] | Potency [1] | Potency [2] | Potency [3] | Potency [4] | max response (HEK293) -15.1% | outcome (KB-3-1) | Potency (HeLa) | Potency (SKOV3)

C[C@]12CC[C@H](O)C[C@@]1(O)CC[C@@H]1[C@@H]2CC[C@]2(C)[C@@H](c3ccc(=O)oc3)CC[C@]12O
active: Potency [1] 18.4 nM | Potency (HEK293) 0.0517 µM
inactive: Potency [2] | Potency (HeLa) | Potency (SKOV3)

CCN1C[C@]2(COC)CC[C@H](O)[C@@]34C5C[C@@H]6[C@@H](OC)C[C@@](OC(C)=O)(C5[C@@H]6OC(C)=O)[C@H]([C@H](OC)C23)[C@@H]14 (stereo not given in full)
inactive: Potency [1] | Potency [2] | Potency [3] | Potency [4] | max response (HEK293) 3.98% | max response (KB-3-1) -0.111% | Potency (HeLa) | Potency (SKOV3)

CN1CCC2=C(C1)c1ccccc1Cc1ccccc12
inactive: Potency [2] | Potency [7] | outcome (HaCat [8]) | max response (KB-3-1) -19% | Potency (CRL-7250) | outcome (HACAT [9]) | Potency (HeLa) | Potency (SKOV3)
active: Potency [6] 477 nM

Cc1ccc2c(c1)[C@H]1CN(C)CC[C@H]1N2C(=O)CSc1nnnn1-c1ccc(Cl)cc1
active: Potency [6] 10700 nM
inactive: Potency [1] | Potency [2] | Potency [7] | Potency [3] | Potency [4] | outcome (HaCat [8]) | max response (KB-3-1) -5.2% | outcome (HACAT [9]) | outcome (NIH3T3) | Potency (HeLa) | Potency (SKOV3)

C=C(C)[C@@]12O[C@@H]1[C@@]1(C)C(=CC2=O)CC[C@@H](OC(C)=O)[C@@H]1C
active: Potency [1] 5170 nM | Potency [3] 4.59 µM | Potency [4] 3.25 µM | Potency (HEK293) 3.26 µM | Potency (KB-3-1) 13 µM | Potency (SKOV3) 3.16 µM

C/C=C(\C)C(=O)OC1CC2C(CC=C3CC(OC4CC(OC)C(OC5CC(OC)C(OC6CC(OC)C(OC7CC(OC)C(O)C(C)O7)C(C)O6)C(C)O5)C(C)O4)CCC32C)C2(O)CCC(C(C)=O)C12C (stereo not given)
inactive: outcome [5] inactive [at 9.29 µM] | outcome [1] inactive [at 9.29 µM] | Potency [2] | outcome (HaCat [8]) | outcome (KB-3-1) | outcome (HACAT [9]) inactive [at 9.27 µM] | outcome (NIH3T3) inactive [at 9.27 µM] | activity change, negative = cytotoxicity (HeLa) 9.98% [at 11.6 µM] | activity change, negative = cytotoxicity (SKOV3) -3.35% [at 11.6 µM]

CN(C(=O)C(c1ccccc1)c1ccccc1)[C@H](CN1CC[C@H](O)C1)c1ccccc1
active: Potency [6] 122 nM
inactive: Potency [2] | outcome (HaCat [8]) | max response (KB-3-1) -3.45% | Potency (CRL-7250) | outcome (HACAT [9]) | Potency (HeLa) | Potency (SKOV3)

CC12CCC3C(C1)c1c(cc(O)c(C(=O)c4ccccc4)c1OC3(C)C)O2 (stereo not given)
inactive: Potency [1] | Potency [3] | Potency [4] | max response (HaCat [8]) -1.85% | max response (KB-3-1) -6.92% | Potency (CRL-7250) | Potency (HeLa) | Potency (SKOV3)

c1ccc([C@@H]2C[C@H]2NC2CCNCC2)cc1
active: Potency [6] 10700 nM
inactive: Potency [1] | Potency [3] | max response (HEK293) -16.2% | max response (KB-3-1) -11.5% | Potency (HeLa) | Potency (SKOV3)

CC1=CC(=O)[C@@H](O)[C@@]2(C)C1C[C@H]1OC(=O)[C@H](O)[C@@]3(O)[C@@H](C)[C@@H](O)[C@H](O)C2[C@@]13C (stereo not given in full)
inactive: Potency [2]
active: Potency [3] 1.27 µM | Potency [4] 1.01 µM | Potency (HEK293) 2.02 µM | Potency (KB-3-1) 6.4 µM

CC[C@H](O)[C@@H](C)[C@H]1O[C@@H]1C[C@H](C)/C=C/C=C(\C)[C@H]1OC(=O)C[C@H](O)CC[C@@](C)(O)[C@@H](OC(C)=O)/C=C/[C@@H]1C
active: Potency [1] 9.2 nM | Potency [3] 0.0058 µM | Potency (HEK293) 0.0041 µM | Potency (KB-3-1) 0.0052 µM
inactive: Potency [2] | Potency [4]

CCCN(CCC)[C@@H]1CCc2ccc3[nH]c(C#N)cc3c2C1
-9.72%: activity [12]
inactive: Potency [5] | Potency [1] | Potency [2] | Potency [3] | Potency [4] | outcome (HaCat [8]) | outcome (KB-3-1) | Potency (CRL-7250) | outcome (HACAT [9]) | outcome (NIH3T3) | Potency (HeLa)
-4.55%: activity [13]
0%: activity change, negative = inhibition [11]
active: Potency [6] 338 nM
-0.359%: activity [10]

CC(=O)O[C@H]1C[C@]2(O)[C@@H]3CC[C@@H]4C[C@@H](O)CC[C@]4(C)[C@H]3CC[C@]2(C)[C@H]1c1ccc(=O)oc1
active: Potency [1] 51.7 nM | Potency [3] 0.0459 µM | Potency [4] 0.0578 µM | Potency (HEK293) 0.0461 µM | Potency (KB-3-1) 0.058 µM | Potency (HeLa) 316 nM | Potency (SKOV3) 0.1 µM

COc1cc(C(=O)N2CC[C@@H](O)[C@@H](N)C2)cc2nc(-c3cc4ccccc4n3CC3CC3)n(C)c12
active: Potency [3] 20.9 µM | Potency [4] 18.6 µM | Potency (HEK293) 14.8 µM

CN1C(=O)N(c2ccc(C#N)c(C(F)(F)F)c2)C(=O)[C@@]1(CO)c1ccccc1
inactive: Potency [1] | Potency [2] | Potency [4] | max response (HaCat [8]) 0.274% | max response (KB-3-1) 2.44% | Potency (CRL-7250) | Potency (SKOV3)
